Results published in the supplement of paper PMC10849652.
Of roughly 8,800 targets only a part is listed; those with a hit were picked by preference. About 0.5% of all pairs of compound and target were hits. A number with no mark means an inactive call.

Legend:
Assay in all cases: log2 fold change, soluble protein after heating vs DMSO (PISA); higher = thermal stabilisation; K562 lysate, 10 uM; active = over 0.2 and 3.5 SD of the protein, either way, in both replicates (recomputed)
[1] = compound: C#Cc1cccc(Nc2ncnc3cc(OCCOC)c(OCCOC)cc23)c1 [erlotinib]
How it was run: (§1)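 Quantification was by TMTpro 16plex LC-MS/MS with equalised channel sums, applied to the supernatant after 21,000xg for 90 min. Samples were crude K562 extract at 1 mg/mL protein in PBS pH 7.4 with 1 mM MgCl2, treated with 10 μM compound for 30 min, heated for 3 min across 48°C-58°C, pooled and brought to 0.5% NP-40 at 4°C. Values are log-two fold changes in thermal stability relative to solvent controls, from duplicates.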

[2] = compound: C/C(=N\NC(=O)C1=CC(=CC=C1)S(=O)(=O)N2CCOCC2)/C3=C(C=CC(=C3)Cl)O
How it was run: as §1

[3] = compound: C1=CC(=CC=C1C2=NC3=C(N2)C=C(C=C3)C(=O)N)OC4=CC=C(C=C4)Cl
How it was run: as §1

[4] = compound: C1=CC2=C(C=CC(=C2)/C=C\3/C(=O)NC(=NCC4=CC=CS4)S3)N=C1
How it was run: as §1

[5] = compound: C1=CC2=NC=CN=C2C=C1/C=C/3\C(=O)NC(=O)S3
How it was run: as §1

[6] = compound: C1=CC=C(C=C1)C2=NC(=C(N2)C3=CC=NC=C3)C4=CC(=C(C=C4)Cl)O
How it was run: as §1

[7] = compound: C1=CC=C2C(=C1)C3=NNC4=CC=CC(=C43)C2=O
How it was run: as §1

[8] = compound: C1CCN(C1)C(=O)NC2=CC=CC(=C2)NC3=NC=C(C(=N3)NCCC4=CN=CN4)Br
How it was run: as §1

[9] = compound: C1CN(CCC1(CC2=CC=C(C=C2)Cl)N)C3=NC=NC4=C3C=CN4
How it was run: as §1

[10] = compound: C1COCCN1CCN2C3=CC=CC=C3N=C2NC(=O)C4=CC(=CC=C4)[N+](=O)[O-] [IRAK-1-4 Inhibitor I]
How it was run: as §1

[11] = compound: C=CC(=O)N1CCC[C@@H](n2nc(-c3ccc(Oc4ccccc4)cc3)c3c(N)ncnc32)C1 [ibrutinib]
How it was run: as §1

[12] = compound: CC(=O)c1cnc2ccc(-c3cc(Cl)c(O)c(Cl)c3)nc2c1N[C@H]1CC[C@H](CN(C)C)CC1
How it was run: as §1

[13] = compound: CC(C)(C)Cn1c(N)nc2ccc(-c3[nH]c(C(C)(C)C)nc3-c3ccc(F)cc3)nc21 [ralimetinib]
How it was run: as §1

[14] = compound: CC(C)(O)CC(=O)NCCn1ccc2ncnc(Nc3ccc(Oc4cccc(C(F)(F)F)c4)c(Cl)c3)c21
How it was run: as §1

[15] = compound: CC(C)C1=C2N=C(C=C(N2N=C1)NCC3=CC=CC=C3)NCCCCCCN
How it was run: as §1

[16] = compound: CC1=C(C(CC(=O)N1)C2=CC=C(C=C2)C(F)(F)F)C(=O)NC3=C(C=C4C(=C3)C=NN4)F
How it was run: as §1

[17] = compound: CC1=C(C2=C(C=C1)C(=O)C3=CC=CC=C3N2CCCN)C
How it was run: as §1

[18] = compound: CC1=C(C=C(C=C1)NC(=O)C2=CC(=CC=C2)C(C)(C)C#N)NC3=CC4=C(C=C3)N=CN(C4=O)C
How it was run: as §1

[19] = compound: CC1=C(C=C(C=C1)NC(=O)C2=CC(=CC=C2)N(C)C)NC(=O)C3=CC=C(C=C3)O
How it was run: as §1

[20] = compound: CC1=CC=C(C=C1)SC2=C3C=C(SC3=CN=C2)C(=O)N
How it was run: as §1

UniProt P40616, sequence (P40616 whole entry, looked up): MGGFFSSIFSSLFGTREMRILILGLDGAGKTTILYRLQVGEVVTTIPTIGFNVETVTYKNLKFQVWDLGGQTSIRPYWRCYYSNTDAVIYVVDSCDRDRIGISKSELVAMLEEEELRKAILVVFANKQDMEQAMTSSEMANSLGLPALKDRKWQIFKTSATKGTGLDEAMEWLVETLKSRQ
UniProt P42331, sequence (P42331 whole entry, looked up): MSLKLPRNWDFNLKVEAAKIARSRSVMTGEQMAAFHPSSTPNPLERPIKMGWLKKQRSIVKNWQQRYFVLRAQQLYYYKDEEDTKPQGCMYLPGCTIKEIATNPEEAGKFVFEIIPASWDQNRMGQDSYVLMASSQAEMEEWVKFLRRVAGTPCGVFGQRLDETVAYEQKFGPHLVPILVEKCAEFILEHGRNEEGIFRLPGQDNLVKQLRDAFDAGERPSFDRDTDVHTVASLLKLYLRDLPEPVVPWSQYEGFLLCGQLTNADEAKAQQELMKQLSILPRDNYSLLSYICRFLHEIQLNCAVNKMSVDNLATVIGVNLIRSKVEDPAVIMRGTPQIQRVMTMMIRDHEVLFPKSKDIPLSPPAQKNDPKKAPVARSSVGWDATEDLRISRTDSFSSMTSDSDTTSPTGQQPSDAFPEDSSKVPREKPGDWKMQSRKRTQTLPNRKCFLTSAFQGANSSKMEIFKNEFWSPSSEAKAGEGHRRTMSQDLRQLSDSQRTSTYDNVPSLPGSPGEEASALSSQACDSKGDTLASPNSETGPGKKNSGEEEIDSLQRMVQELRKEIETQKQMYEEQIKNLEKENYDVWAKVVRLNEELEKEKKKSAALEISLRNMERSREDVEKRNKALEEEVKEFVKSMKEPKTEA
UniProt P50995, sequence (P50995 whole entry, looked up): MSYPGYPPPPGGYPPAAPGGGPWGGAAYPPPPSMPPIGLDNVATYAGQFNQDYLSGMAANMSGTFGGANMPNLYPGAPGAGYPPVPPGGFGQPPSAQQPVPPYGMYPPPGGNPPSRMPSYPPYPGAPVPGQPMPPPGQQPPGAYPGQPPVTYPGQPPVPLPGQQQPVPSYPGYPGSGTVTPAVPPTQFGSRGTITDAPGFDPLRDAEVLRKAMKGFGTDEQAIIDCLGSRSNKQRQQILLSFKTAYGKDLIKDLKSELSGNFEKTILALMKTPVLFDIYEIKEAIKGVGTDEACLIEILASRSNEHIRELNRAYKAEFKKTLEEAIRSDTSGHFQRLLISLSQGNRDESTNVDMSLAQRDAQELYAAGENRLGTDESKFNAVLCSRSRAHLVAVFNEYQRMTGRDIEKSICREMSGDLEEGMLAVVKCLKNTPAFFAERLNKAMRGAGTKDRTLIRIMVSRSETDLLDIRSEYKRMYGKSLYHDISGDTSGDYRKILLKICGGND
UniProt Q9NWB6, sequence (Q9NWB6 whole entry, looked up): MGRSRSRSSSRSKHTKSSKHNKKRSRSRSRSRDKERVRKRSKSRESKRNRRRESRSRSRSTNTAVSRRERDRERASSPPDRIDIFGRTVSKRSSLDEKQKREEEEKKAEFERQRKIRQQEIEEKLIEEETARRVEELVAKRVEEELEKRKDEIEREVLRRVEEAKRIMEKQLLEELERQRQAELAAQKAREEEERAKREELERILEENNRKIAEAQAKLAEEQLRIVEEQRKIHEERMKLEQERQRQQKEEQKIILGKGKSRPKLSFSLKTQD
UniProt Q562R1, sequence (Q562R1 whole entry, looked up): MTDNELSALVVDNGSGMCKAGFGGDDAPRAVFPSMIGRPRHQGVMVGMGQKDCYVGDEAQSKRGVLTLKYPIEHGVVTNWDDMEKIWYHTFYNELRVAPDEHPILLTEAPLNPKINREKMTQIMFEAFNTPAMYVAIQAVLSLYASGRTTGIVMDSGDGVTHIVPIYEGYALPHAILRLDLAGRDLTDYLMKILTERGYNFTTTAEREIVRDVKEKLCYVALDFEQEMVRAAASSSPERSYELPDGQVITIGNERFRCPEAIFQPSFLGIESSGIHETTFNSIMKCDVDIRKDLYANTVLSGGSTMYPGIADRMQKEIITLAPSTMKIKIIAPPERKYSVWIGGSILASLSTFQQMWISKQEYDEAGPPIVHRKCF
UniProt Q9UJX3, sequence (Q9UJX3 whole entry, looked up): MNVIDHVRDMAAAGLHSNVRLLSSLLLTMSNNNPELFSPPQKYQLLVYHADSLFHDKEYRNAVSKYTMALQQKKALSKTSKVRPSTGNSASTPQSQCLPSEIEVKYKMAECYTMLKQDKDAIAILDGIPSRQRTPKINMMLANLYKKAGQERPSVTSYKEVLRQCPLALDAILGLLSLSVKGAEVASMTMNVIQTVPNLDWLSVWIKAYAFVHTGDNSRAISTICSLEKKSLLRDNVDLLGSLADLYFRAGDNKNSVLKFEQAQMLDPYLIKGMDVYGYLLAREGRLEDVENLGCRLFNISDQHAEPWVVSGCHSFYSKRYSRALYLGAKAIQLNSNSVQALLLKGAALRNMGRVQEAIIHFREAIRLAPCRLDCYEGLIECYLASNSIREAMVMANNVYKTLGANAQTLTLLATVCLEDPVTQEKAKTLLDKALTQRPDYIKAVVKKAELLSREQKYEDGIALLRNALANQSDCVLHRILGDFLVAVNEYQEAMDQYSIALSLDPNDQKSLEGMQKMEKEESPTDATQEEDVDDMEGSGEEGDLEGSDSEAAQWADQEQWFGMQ
UniProt P52895, sequence (P52895 whole entry, looked up): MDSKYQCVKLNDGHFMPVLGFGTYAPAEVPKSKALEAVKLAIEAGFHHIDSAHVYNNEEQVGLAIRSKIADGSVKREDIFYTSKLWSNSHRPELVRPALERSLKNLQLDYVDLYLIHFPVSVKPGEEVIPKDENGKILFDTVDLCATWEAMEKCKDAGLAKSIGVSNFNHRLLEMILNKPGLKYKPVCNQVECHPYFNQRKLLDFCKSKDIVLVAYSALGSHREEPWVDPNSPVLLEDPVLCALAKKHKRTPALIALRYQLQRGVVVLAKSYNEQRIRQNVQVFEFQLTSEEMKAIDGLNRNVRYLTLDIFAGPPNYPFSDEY

Row | Target | log2 fold change [1] | log2 fold change [2] | log2 fold change [3] | log2 fold change [4] | log2 fold change [5] | log2 fold change [6] | log2 fold change [7] | log2 fold change [8] | log2 fold change [9] | log2 fold change [10] | log2 fold change [11] | log2 fold change [12] | log2 fold change [13] | log2 fold change [14] | log2 fold change [15] | log2 fold change [16] | log2 fold change [17] | log2 fold change [18] | log2 fold change [19] | log2 fold change [20]
1 | ACTG1 (UniProt I3L4N8) | 0.118 | 0.163 | -0.016 | 0.029 | -0.2 | 0.054 | -0.207 | -0.142 | -0.143 | -0.013 | 0.191 | 0.053 | -0.019 | 0.065 | -0.184 | 0.038 | -0.677 (active) | -0.181 | -0.006 | 0.033
2 | ANXA11 (UniProt P50995) | 0.015 | 0.031 | 0.025 | -0.022 | 0.017 | -0.079 | -0.016 | 0.011 | 0.033 | 0.006 | -0.005 | -0.027 | -0.002 | 0.057 | 0.034 | -0.031 | 0.023 | -0.041 | 0.01 | 0
3 | ARL1 (UniProt P40616) | 0.006 | -0.212 | 0.037 | -0.022 | -0.03 | -0.013 | -0.018 | -0.046 | 0.025 | 0.053 | -0.029 | -0.005 | 0.027 | -0.001 | -0.017 | 0.098 | -0.026 | 0.134 | -0.021 | -0.027
4 | ANAPC7 (UniProt Q9UJX3) | -0.001 | 0.006 | 0.002 | 0.024 | -0.016 | 0.003 | 0.027 | 0 | -0.017 | 0.005 | -0.007 | 0.002 | 0.015 | -0.009 | 0.001 | 0.01 | 0.002 | 0.022 | 0.023 | 0.01
5 | ARGLU1 (UniProt Q9NWB6) | -0.008 | 0.069 | -0.039 | 0.009 | -0.034 | -0.057 | -0.002 | 0.003 | -0.047 | 0.025 | 0.027 | -0.034 | -0.027 | 0.015 | 0.005 | -0.008 | 0.026 | -0.027 | -0.022 | 0.019
6 | ARHGAP25 isoform 4 (UniProt P42331) | 0.029 | 0.045 | 0.026 | -0.031 | -0.031 | -0.002 | -0.029 | 0.007 | 0.034 | -0.006 | 0.016 | 0.036 | 0.026 | -0.003 | -0.026 | 0.064 | -0.014 | 0.117 | 0.059 | -0.006
7 | AKR1C2 (UniProt P52895) | 0.03 | -0.167 | 0.005 | 0.015 | 0.006 | 0.013 | -0.046 | -0.033 | 0.006 | -0.024 | 0.031 | 0.021 | -0.043 | -0.035 | 0.025 | -0.025 | 0.038 | -0.013 | 0.018 | 0.019
8 | ACTBL2 (UniProt Q562R1) | -0.037 | -0.163 | 0.02 | 0.043 | 0.118 | 0.004 | 0.024 | 0.064 | 0.109 | -0.006 | 0.001 | -0.016 | 0.006 | 0.082 | -0.034 | 0.086 | 0.069 | -0.043 | 0.017 | 0.123
